Assay outcomes (PubChem BioAssay)
Only a selection was taken, and hits are over-represented in it overall.
Pf Dd2 inh – qHTS Primary assay for Inhibitors of Plasmodium falciparum Dd2 growth in vitro | P. falciparum Dd2 growth, SYBR Green, 72 h | Potency, µM (highest dose often 28.9 µM), actives largely listed as inhibitors | hit rate 4.3% among 120,000 | AID 1347417, 2020; active = well fitted inhibition curve with a large enough effect; note: nearly all actives have a fitted effect of over 65% in size
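Readout: SYBR Green fluorescence, 485 nm excitation, 535 nm emission, after ~16 h lysis at 37C. Before that, Dd2-infected red cells (2.5% hematocrit) grew 72 h with compound, 29 uM top final concentration.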
Hits are given with their value; i = inactive; [ ] = another dose, or the depositor's remark.

SMILES	Pf Dd2 inh
CC(=O)N1CCn2c(nn(-c3ccc(C)cc3)c2=O)C1	i
CC(C)CS(=O)(=O)c1ncc(CN(C)Cc2cnn(C)c2)n1Cc1ccccc1	i
CCN(CC)S(=O)(=O)c1ccc(NC(=O)c2c(C)oc3ncnc(N4CCCCC4)c23)cc1	i
Cc1ccc(C(=O)N2CCC(N3CC4CCCN4C3=O)CC2)cc1 (stereo not drawn)	i
Clc1ccccc1CNc1nc2ccccc2c2nc(-c3ccccc3)nn12	i
COCc1nncn1C1CCN(C(=O)c2cc(F)ccc2Cl)CC1	i
CN(C)C(=O)c1cc(-c2cnccc2Cl)c2cccn2n1	i
O=C(C[C@@H]1CCNC[C@@H]1Cc1cc(CSc2ccccc2)on1)NC1CCCCC1	i
COc1ccc(/C=C/C(=O)Nc2nc3n(n2)C(c2ccccc2)C=C(c2ccccc2)N3)cc1 (stereo not drawn)	7.9µM
Cc1ccc(NC(=O)Cn2cc(C(=O)c3ccccc3)c3ccccc32)c(C)c1	i
O=C(OCC1CCCO1)c1ccc2c(c1)N(Cc1cccc(F)c1)C(=O)c1ccccc1S2(=O)=O (stereo not drawn)	i
CC(=O)N1CCc2c(sc3c2c(=O)n(-c2ccccc2C)c(=O)n3Cc2cccc(F)c2)C1	i
CCCCN(CCCC)C1=C(C(=O)c2ccccc2)N(CC)S(=O)(=O)c2ccccc21	i
CC(C)(C)CN1CCOC[C@H]1c1ncc(-c2ccc(Cl)cc2)[nH]1	i
Cn1nc(C(=O)N2CCCCCCNC(=O)[C@@H]3CCCC[C@@H]32)c2ccccc21	2.2µM
Cn1c(=O)c2c(nc(SCC(=O)Nc3ccc(OC(F)(F)F)cc3)n2Cc2cccc(C(F)(F)F)c2)n(C)c1=O	11µM
CCc1ccc(CNC(=O)c2cc(-c3ccc(Cl)s3)nc3ccccc23)cc1	i
COc1ccc(N2Cc3c(NC4CCCCCC4)ncnc3N(C)CC2=O)cc1	i
CCn1nccc1C(=O)NCCC1CCN(C(=O)Nc2cccc(C)c2)CC1	i
C=CCNC(=O)c1cnn2c1CN([S+](C)(=O)[O-])CC2	i
COc1ccc(-c2noc([C@@H]3CCCN3C(=O)c3cccc(F)c3)n2)cc1OC	i
COc1ccc(Cl)cc1NC(=O)c1cnc(SC)nc1-c1ccccc1	i
O=C(c1cccc(Cl)c1)N1CCC2(CC1)N=C(c1ccc(Br)cc1)NO2	i
CCOC(=O)c1c(NC(=O)CS(=O)(=O)c2ccc(Cl)cc2)sc2c1CCCC2	i
CCCn1c(C)cnc1CC1CCN(C(=O)C2(c3ccc(OC)cc3)CC2)C1 (stereo not drawn)	5.01µM
SMILES	Pf Dd2 inh
O=C(CSc1ccccn1)N[C@@H]1CCOC[C@H]1OCc1cscn1	i
CCOC(=O)CCNC(=O)N1C[C@@H](Oc2cccnc2)C[C@H]1C(=O)N1CCOCC1	i
COc1ccc(NC(=O)c2ccc3c(c2)c(C)c(C)n3Cc2ccc(F)cc2)cc1	i
O=C(CCc1ccnc(N2CCCC2)c1)NCc1cccc(Cl)c1	4.5µM
COC[C@@H]1CN(C(=O)Cc2ccccc2C)C[C@H]1c1nc(C2CC2)no1	i
CCOC(=O)N1CCN(Cc2nc3cc(NC(=O)CC(C)C)ccc3n2C(C)C)CC1	11.2µM
O=C1Nc2ccccc2OCC12CCN(Cc1cccnc1)CC2	i
CNC(=O)c1ccc2c(c1)N(Cc1ccccc1Cl)C(=O)c1ccccc1S2	i
O=C(CCC1CCN(C(=O)c2ccccc2)CC1)Nc1ccccc1	i
CCOc1ccc(N(CC)C(=O)c2nn(-c3ccc(OC)cc3)c(=O)c3c2c2ccccc2n3C)cc1	4µM
CS(=O)(=O)NC[C@H]1O[C@@H](CO)[C@@H](O)[C@H]1N1CCc2ccccc2C1	i
CN(Cc1ccccc1)Cc1nc2c(n1Cc1ccccc1)C(=O)N(Cc1ccccc1C#N)CCN2	10µM
CN(C)C[C@@H]1CN(Cc2cccnc2)C[C@H]1NC(=O)C1(C)CCOCC1	i
COc1ccc(C2Cn3nnc(C(=O)NCc4ccc(SC)cc4)c3CO2)cc1 (stereo not drawn)	i
Cc1ccc(C(=O)N2CCN(C(=O)c3nnn4c3COC(c3ccccc3)C4)CC2)cc1C (stereo not drawn)	i
CCOC(=O)C1CCCN(C(=O)Cn2ncc3c4ccccc4n(C)c3c2=O)C1 (stereo not drawn)	i
COc1ccc(C)cc1NC(=O)N(Cc1ccc2c(c1)OCO2)C1CCN(Cc2ccccc2)CC1	8.9µM
Cc1ccc(NC(=O)Cn2c(=O)n(Cc3ccco3)c(=O)c3ccc(C(=O)NC4CCCC4)cc32)c(C)c1	i
O=C(COc1ccccc1)N1CCC2(CC1)CN(Cc1ccccc1)CC2CO (stereo not drawn)	5µM
O=C(O)CCC1CCN(C(=O)c2ccccc2Cl)CC1	i
COc1ccc(N2CCOC3CCN(Cc4ccccn4)CC3C2=O)cc1 (stereo not drawn)	i
O=C(C1CCCC1)N1CC2(CCN(C3CCCCC3)C2)Cc2ccccc21 (stereo not drawn)	10µM
COc1ccccc1CNC[C@H]1O[C@H](Cc2cc(CN3CCOCC3)on2)CC[C@@H]1O	i
CCN(CC)C(=O)c1cc2c(n1C)CCN(Cc1ccc(F)cc1)C2	8.91µM
COc1ccc(-c2ccc3c(n2)CN(Cc2ccccc2)C(=O)CO3)cc1F	i
SMILES	Pf Dd2 inh
O=C(CC1CNCCO1)N1CCN(C(=O)c2ccccc2)CC1 (stereo not drawn)	i
O=S(=O)(c1ccccc1)N1Cc2ccccc2CC2(CCN(Cc3cccnc3)C2)C1 (stereo not drawn)	6.3µM
CCCn1c(C)cnc1CC1CCCN(S(=O)(=O)CCC)C1 (stereo not drawn)	i
COC[C@H]1CCCN1Cc1cn(-c2ccccc2C)nc1-c1ccc(OC)c(F)c1	i
O=C(c1cc(F)ccc1Cl)N1CCN(c2cc(-c3ccccc3)[nH]n2)CC1	i
CN(Cc1ccccc1)C(=O)C[C@@H]1O[C@H](CNC(=O)c2ccccc2)[C@@H](O)[C@H]1O	i
COc1ccc(-c2cc(C[C@H]3CNCC[C@H]3CC(=O)N3CCC(Cc4ccccc4)CC3)no2)cc1	7.9µM
CN1CCN(Cc2cnn(-c3cccc(Cl)c3)c2)CC1CCO (stereo not drawn)	14µM
CCOC(=O)C1(Cc2ccc(F)cc2F)CCCN(C(=O)c2c(C)nc3ncccn23)C1 (stereo not drawn)	i
COc1cccc([S+](=O)([O-])N2CCC3(CC2)C(=NC2CCCC2)NC(=O)N3c2cc(F)cc(F)c2)c1	i
CCCNC(=O)Cc1csc2nc(C)c(-c3cc(C)n(-c4cccc(C)c4C)n3)c(=O)n12	i
COCCS(=O)(=O)c1ncc(CN(C)C(C)c2ccon2)n1Cc1ccccc1 (stereo not drawn)	i
COc1cc(OC)cc(C(=O)N2CCCC(n3cc(-c4nc(C)no4)nn3)C2)c1 (stereo not drawn)	i
COCCCNC(=O)C(NC(=O)c1cccc(C)c1)C1CCN(C(=O)c2ccc(C)cc2)CC1 (stereo not drawn)	i
CCOC(=O)N1CCC(NC(=O)c2ccc3c(c2)N(Cc2cc(C)ccc2C)C(=O)c2ccccc2S3(=O)=O)CC1	11µM
O=C1NCCCCCN(Cc2cn[nH]c2-c2ccc(F)cc2)[C@H]2CCC[C@@H]12	i
CN(CCc1noc(C2CN(C(=O)c3ccccc3C(F)(F)F)C2)n1)C(=O)C1CC1	i
CCOc1ccc(C(=O)Nc2ccc3c(c2)CCCN3S(=O)(=O)c2ccc(C)cc2)cc1	i
Cc1cc(C(=O)N2C[C@@H](COCC3CC3)[C@H](c3ccccn3)C2)ccn1	i
CC(C)NC(=O)N1Cc2[nH]cnc2C[C@H]1C(=O)NCc1ccco1	i
CCS(=O)(=O)Nc1ccc(C2(C(=O)NCc3cccnc3)CCCCC2)cc1	i
O=c1c2ccccc2nc(/C=C/c2ccccc2)n1-c1ccccc1F	i
CCc1ccc(-c2nn(CC(=O)Nc3ccccc3)c3c2cnc2ccc(F)cc23)cc1	i
Cc1ccc(Cn2c(=O)n(-c3ccccc3)c(=O)c3ccc(C(=O)NCc4ccco4)cc32)cc1	i
O=C(NCc1ccncc1)C1CCc2nc(N3CCN(C(=O)C4CCC4)CC3)sc2C1 (stereo not drawn)	i
Cc1cc(C(=O)N2CC[C@@H]3CN(S(C)(=O)=O)[C@@H]3C2)c(C)o1	i
CCOC(=O)C1(Cc2ccccc2)CCCN(C(=O)c2ccccc2SC)C1 (stereo not drawn)	i
